Laboratory results reported in the supplement of paper PMC11732987, “Enantioselective OTUD7B fragment discovery through chemoproteomics screening and high-throughput optimisation” (Communications Chemistry, 2025).

Columns and labels:
Assay in all cases: log2 ratio of Biotin-Ahx-Ub-VS probe labelling (fragment/DMSO); higher = less target engagement (more negative = stronger competition), active = hit call of the paper (q ≤ 0.05, log2 ratio ≤ -1)
Conditions in all cases: compound concentration: 200 uM; treatment time: 3 h
USP34 = USP34 (UniProt Q70CQ2)
Chain of USP34 (Q70CQ2 whole entry, the tested form may be a part): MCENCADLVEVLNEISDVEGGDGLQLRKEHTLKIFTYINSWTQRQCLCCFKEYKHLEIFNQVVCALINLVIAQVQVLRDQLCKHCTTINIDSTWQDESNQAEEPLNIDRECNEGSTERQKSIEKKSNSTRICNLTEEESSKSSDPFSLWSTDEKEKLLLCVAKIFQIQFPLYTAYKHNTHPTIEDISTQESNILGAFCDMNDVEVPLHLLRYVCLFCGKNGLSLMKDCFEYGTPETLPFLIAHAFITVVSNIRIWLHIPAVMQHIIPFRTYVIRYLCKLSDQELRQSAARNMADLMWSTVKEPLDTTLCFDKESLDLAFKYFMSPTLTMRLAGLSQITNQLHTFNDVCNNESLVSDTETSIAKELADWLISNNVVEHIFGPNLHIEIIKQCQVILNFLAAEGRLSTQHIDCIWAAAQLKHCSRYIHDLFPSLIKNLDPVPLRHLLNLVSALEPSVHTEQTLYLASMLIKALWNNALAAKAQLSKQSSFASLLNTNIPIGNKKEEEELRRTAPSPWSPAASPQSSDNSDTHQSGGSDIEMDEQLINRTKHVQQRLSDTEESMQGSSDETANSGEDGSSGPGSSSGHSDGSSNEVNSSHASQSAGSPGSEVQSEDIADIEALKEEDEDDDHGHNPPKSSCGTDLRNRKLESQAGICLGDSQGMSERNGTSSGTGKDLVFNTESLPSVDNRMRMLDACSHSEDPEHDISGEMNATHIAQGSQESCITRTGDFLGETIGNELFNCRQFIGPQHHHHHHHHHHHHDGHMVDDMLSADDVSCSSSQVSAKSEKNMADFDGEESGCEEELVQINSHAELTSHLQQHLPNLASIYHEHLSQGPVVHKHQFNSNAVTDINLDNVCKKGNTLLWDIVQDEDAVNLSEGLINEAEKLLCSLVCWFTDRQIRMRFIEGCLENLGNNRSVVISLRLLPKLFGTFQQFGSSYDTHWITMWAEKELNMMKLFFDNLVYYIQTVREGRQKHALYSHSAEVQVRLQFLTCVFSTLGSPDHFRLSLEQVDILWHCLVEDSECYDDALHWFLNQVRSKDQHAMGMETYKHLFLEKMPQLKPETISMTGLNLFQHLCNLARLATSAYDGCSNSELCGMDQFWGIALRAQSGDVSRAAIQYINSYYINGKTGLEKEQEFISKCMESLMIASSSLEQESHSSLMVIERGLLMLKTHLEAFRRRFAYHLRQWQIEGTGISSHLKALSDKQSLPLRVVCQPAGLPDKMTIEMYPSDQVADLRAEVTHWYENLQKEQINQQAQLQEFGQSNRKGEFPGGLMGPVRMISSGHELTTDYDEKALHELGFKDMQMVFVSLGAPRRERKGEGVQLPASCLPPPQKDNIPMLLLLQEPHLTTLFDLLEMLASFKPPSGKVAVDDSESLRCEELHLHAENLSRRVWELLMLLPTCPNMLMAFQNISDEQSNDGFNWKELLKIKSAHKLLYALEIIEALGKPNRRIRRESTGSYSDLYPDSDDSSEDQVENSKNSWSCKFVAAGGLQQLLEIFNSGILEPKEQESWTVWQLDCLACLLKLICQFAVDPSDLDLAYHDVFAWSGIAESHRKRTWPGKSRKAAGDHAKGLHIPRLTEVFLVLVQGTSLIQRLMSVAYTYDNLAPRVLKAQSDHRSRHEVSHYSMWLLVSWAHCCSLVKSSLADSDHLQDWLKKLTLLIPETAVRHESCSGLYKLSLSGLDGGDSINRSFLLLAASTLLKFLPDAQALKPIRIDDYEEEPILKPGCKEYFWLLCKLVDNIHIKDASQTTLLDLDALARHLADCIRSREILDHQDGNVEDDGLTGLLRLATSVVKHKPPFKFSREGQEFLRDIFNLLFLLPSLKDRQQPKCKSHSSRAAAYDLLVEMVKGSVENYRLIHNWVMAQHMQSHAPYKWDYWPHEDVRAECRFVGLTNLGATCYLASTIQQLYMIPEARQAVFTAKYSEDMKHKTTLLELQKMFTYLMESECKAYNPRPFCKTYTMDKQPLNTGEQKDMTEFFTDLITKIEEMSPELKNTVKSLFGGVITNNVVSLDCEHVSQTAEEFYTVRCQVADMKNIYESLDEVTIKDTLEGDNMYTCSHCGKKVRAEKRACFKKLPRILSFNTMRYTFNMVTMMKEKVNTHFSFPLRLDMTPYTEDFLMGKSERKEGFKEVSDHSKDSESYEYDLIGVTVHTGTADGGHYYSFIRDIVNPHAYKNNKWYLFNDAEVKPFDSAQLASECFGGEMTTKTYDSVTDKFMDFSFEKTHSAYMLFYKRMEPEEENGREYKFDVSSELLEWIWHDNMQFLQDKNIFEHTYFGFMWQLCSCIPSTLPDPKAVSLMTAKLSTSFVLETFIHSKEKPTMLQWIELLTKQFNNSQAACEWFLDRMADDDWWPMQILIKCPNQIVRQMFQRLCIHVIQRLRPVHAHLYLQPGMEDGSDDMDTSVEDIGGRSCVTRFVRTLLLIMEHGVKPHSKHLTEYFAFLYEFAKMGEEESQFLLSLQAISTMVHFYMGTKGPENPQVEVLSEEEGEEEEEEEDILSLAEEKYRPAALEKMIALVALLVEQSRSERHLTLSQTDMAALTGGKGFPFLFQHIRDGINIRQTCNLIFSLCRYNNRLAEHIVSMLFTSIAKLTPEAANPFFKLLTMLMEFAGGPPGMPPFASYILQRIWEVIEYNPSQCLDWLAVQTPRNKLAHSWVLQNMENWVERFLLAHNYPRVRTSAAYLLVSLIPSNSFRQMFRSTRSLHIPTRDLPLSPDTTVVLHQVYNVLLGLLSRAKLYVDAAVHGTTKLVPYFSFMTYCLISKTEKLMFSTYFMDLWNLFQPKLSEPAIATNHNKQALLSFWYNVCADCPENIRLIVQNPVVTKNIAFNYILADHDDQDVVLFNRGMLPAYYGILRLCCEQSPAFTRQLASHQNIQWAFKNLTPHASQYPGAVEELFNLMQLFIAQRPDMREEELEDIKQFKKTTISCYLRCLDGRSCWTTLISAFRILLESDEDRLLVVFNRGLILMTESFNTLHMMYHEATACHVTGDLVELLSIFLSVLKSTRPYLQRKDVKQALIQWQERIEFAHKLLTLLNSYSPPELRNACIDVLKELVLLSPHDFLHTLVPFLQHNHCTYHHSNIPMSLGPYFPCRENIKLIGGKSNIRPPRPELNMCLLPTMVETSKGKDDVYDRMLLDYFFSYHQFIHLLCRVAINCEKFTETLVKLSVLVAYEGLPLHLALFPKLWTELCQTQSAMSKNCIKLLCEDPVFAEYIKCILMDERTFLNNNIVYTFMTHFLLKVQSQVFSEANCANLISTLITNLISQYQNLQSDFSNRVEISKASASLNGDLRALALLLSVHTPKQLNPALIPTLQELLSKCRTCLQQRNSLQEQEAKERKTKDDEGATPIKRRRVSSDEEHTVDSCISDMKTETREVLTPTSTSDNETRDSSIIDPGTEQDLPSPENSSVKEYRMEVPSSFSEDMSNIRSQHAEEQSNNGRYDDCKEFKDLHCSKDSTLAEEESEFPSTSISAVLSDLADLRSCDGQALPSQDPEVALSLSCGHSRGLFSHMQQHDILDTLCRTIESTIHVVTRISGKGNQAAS
In short: (§1)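 Each value is an average log2 ratio of fragment to vehicle, tested by unpaired t-test. The underlying Spectronaut label-free quantities were global-median-normalised, and only proteins with ≥2 unique peptides were included. Triplicate HEK293T lysate samples (495 µg) were exposed to fragment at 200 µM or vehicle for 3 h, then to Biotin-Ahx-Ub-VS at 0.5 µM final for 1 h, before NeutrAvidin enrichment of labelled DUBs, LysC and trypsin digestion, and diaPASEF LC-MS/MS.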

USP36 = biological target: T1, USP36 (UniProt Q9P275)
T1 sequence (whole entry): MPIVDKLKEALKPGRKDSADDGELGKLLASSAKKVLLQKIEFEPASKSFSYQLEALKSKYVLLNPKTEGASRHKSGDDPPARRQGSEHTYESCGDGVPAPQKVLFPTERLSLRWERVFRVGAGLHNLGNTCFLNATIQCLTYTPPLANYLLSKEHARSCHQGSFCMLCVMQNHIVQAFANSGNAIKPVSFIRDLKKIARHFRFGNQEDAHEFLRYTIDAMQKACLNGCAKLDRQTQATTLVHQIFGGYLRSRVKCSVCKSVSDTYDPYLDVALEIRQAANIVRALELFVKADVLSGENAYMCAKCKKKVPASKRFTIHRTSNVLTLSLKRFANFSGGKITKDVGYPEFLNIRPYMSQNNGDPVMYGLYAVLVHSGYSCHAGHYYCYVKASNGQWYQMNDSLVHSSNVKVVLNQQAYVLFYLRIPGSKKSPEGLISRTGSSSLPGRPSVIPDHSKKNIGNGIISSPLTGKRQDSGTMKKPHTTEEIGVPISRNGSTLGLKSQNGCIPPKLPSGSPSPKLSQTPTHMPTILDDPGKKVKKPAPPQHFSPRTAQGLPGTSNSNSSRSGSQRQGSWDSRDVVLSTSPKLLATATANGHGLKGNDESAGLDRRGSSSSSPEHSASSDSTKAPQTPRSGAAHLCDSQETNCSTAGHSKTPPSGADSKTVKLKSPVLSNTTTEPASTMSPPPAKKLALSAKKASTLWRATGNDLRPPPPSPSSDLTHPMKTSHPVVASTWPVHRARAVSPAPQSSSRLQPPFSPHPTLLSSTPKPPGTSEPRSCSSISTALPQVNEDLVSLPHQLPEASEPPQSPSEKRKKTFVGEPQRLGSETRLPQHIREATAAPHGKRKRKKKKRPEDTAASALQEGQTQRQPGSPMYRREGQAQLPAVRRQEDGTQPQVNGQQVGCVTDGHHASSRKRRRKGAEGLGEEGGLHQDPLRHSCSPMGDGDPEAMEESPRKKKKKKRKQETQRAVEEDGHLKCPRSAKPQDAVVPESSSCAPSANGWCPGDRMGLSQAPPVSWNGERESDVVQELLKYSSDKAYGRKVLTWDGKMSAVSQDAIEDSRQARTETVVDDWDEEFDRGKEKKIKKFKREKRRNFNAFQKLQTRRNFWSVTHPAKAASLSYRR
In short: as §1

USP38 = biological target: T2, USP38 (UniProt Q8NB14)
T2 sequence (whole entry): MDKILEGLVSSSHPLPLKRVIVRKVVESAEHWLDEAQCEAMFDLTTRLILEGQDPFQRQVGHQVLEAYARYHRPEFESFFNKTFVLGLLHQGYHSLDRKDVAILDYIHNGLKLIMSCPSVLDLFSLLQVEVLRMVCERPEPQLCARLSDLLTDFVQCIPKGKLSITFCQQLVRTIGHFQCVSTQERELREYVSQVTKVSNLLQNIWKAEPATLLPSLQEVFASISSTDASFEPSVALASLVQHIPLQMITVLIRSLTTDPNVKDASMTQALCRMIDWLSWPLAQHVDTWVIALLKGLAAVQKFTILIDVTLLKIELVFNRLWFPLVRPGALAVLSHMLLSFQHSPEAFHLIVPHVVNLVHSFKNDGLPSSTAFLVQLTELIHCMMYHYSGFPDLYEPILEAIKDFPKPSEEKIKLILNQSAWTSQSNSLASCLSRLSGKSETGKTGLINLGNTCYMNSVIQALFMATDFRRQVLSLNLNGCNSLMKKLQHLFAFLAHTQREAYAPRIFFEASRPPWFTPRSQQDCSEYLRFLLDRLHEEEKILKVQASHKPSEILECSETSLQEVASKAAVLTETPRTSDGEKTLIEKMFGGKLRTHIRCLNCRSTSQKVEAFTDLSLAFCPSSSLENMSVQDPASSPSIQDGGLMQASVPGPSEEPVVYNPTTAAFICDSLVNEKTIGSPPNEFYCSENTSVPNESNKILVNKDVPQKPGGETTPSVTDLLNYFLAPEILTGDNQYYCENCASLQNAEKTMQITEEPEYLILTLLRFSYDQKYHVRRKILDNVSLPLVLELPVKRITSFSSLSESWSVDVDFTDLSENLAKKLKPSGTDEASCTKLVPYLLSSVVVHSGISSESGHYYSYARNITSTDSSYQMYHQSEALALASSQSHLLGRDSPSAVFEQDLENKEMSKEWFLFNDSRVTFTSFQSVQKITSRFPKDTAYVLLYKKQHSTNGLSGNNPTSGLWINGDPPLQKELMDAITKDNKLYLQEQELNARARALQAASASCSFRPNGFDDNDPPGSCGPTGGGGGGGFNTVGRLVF
In short: as §1

USP39 = biological target: T3, USP39 (UniProt Q53GS9)
T3 sequence (whole entry): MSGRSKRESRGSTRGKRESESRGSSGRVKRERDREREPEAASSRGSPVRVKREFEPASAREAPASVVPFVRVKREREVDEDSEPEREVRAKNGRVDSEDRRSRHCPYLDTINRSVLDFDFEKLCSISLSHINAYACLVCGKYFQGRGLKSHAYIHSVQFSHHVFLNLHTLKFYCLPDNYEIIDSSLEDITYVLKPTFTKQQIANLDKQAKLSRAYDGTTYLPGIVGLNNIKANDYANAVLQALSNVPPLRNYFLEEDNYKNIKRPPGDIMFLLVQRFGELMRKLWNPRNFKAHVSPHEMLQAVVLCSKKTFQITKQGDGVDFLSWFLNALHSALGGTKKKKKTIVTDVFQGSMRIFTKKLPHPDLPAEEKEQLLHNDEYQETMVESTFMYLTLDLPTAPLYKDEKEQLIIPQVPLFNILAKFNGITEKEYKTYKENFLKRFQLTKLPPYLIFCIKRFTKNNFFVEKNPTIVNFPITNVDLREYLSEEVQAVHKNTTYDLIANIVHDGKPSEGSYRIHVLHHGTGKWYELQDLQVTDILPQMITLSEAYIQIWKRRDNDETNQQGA
In short: as §1

USP4 = biological target: T4, USP4 (UniProt Q13107)
T4 sequence (whole entry): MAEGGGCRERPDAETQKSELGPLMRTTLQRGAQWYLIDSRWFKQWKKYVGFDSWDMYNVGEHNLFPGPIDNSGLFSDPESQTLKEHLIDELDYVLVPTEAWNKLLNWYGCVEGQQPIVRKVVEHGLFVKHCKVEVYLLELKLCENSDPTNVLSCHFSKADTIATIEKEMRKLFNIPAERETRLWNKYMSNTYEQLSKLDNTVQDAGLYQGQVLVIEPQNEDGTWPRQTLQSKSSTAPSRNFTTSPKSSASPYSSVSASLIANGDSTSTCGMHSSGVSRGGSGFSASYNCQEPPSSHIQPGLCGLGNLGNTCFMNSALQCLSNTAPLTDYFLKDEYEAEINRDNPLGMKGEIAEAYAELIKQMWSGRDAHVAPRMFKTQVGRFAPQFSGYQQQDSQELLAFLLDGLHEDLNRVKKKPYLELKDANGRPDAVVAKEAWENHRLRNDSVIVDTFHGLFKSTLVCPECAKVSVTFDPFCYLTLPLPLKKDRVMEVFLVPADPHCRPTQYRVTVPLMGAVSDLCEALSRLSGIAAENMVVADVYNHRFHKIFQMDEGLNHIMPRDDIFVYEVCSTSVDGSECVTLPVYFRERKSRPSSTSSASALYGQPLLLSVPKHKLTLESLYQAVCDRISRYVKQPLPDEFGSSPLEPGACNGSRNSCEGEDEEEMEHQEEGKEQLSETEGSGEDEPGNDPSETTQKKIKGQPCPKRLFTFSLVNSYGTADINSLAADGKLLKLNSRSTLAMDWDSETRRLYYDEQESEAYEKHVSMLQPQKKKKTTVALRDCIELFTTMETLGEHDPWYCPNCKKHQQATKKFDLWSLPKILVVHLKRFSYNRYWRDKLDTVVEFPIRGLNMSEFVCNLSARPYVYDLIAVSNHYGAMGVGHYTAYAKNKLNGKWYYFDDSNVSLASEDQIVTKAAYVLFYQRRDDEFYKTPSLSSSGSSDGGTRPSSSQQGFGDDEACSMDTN
In short: as §1

Measured: log2 ratio of Biotin-Ahx-Ub-VS probe labelling

Cc1cccc(N2CCC(NC(=O)CCl)C2=O)c1 (stereo not given)
inactive: USP34 0.0479 | USP36 -0.0247 | USP38 -0.169 | USP39 -0.32 | USP4 -0.134
